Results taken from PMC7862700, “An all-to-all approach to the identification of sequence-specific readers for epigenetic DNA modifications on cytosine”.

Legend:
Test in all cases: DAPPL (digital affinity profiling via proximity ligation, sequencing); 10 mM Tris-HCl pH 7.5, 50 mM NaCl, 1 mM DTT, 4% glycerol, room temperature, 30 min; GST-TFs on glutathione beads, 16-mer random dsDNA library, 0.1% formaldehyde crosslink after washing; high values mean tight binding
FLI1 = biological target: T1, FLI1 (Homo sapiens, UniProt Q01543 1-452); conditions: protein: recombinant; tags: N-terminal GST; dsDNA, one strand shown
T1 sequence: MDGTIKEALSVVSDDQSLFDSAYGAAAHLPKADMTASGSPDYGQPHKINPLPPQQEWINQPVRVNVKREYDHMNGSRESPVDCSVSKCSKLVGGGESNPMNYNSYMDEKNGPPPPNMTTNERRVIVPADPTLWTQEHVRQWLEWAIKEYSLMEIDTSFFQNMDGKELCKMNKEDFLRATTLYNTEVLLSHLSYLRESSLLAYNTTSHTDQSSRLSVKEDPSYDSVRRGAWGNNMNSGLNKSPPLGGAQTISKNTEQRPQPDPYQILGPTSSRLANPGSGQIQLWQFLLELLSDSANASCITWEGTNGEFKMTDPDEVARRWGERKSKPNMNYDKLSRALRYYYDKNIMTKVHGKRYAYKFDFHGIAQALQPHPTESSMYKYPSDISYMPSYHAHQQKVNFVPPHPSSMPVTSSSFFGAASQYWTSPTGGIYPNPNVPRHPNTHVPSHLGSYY
How it was run: (§1)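 Each value of binding signal is a hexamer's read frequency for a factor divided by the same hexamer's frequency in the tag-only sample. Barcoded, bead-captured GST fusions of human transcription factors made in yeast were pooled with that sample and incubated with 200 nmole of a random double-stranded 16-mer DNA library in Tris/NaCl/DTT/glycerol buffer at room temperature for 30 min. Washing, 0.1% formaldehyde crosslinking, proximity ligation, PCR and Illumina NextSeq500 sequencing followed.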

ELK1 = biological target: T2, ELK1 (Homo sapiens, UniProt P19419 1-428); conditions: protein: recombinant; tags: N-terminal GST; dsDNA, one strand shown
T2 sequence: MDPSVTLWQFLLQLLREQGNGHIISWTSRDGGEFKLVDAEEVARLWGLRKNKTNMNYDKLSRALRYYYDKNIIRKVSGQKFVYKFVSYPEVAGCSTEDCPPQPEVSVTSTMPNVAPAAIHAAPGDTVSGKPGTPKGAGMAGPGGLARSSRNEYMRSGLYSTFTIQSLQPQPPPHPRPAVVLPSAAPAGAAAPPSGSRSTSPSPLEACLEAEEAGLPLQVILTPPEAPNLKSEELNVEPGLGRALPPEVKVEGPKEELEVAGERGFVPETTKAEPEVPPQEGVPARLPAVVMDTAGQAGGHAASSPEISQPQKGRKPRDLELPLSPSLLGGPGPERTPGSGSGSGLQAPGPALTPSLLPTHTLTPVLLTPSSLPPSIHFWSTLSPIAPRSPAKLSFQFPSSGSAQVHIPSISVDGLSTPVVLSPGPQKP
How it was run: as §1

GABPA = biological target: T3, GABPA (Homo sapiens, UniProt Q06546 1-454); conditions: protein: recombinant; tags: N-terminal GST; dsDNA, one strand shown
T3 sequence: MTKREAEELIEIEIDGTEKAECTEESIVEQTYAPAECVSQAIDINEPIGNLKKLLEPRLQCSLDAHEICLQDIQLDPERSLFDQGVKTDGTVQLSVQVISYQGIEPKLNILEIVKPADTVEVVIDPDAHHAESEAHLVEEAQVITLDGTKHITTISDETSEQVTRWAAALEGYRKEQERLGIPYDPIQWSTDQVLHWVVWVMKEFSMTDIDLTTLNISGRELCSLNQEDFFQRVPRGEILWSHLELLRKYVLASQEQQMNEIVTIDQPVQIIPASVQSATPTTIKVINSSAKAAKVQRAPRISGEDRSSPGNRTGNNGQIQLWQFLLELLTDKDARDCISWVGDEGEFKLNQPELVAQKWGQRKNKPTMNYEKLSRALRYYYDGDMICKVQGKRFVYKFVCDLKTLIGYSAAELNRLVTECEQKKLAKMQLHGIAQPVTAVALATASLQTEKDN
How it was run: as §1

ERG = biological target: T4, ERG (Homo sapiens, UniProt P11308 1-479); conditions: protein: recombinant; tags: N-terminal GST; dsDNA, one strand shown
T4 sequence: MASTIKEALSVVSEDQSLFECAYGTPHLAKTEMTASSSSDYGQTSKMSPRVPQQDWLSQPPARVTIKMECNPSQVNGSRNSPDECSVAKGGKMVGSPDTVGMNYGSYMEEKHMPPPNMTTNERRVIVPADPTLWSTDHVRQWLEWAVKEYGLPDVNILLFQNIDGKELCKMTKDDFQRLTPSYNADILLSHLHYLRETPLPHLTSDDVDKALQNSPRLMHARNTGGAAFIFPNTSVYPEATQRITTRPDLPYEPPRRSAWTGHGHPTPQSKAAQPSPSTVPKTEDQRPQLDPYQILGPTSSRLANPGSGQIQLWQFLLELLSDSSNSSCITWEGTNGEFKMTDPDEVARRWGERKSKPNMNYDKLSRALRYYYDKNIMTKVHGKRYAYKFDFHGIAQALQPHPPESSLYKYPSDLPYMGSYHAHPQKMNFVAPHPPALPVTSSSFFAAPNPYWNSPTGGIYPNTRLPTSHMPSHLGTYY
How it was run: as §1

ELF1 = ELF1 (Homo sapiens, UniProt P32519 1-619); conditions: protein: recombinant; tags: N-terminal GST; dsDNA, one strand shown
ELF1, sequence (P32519 whole entry): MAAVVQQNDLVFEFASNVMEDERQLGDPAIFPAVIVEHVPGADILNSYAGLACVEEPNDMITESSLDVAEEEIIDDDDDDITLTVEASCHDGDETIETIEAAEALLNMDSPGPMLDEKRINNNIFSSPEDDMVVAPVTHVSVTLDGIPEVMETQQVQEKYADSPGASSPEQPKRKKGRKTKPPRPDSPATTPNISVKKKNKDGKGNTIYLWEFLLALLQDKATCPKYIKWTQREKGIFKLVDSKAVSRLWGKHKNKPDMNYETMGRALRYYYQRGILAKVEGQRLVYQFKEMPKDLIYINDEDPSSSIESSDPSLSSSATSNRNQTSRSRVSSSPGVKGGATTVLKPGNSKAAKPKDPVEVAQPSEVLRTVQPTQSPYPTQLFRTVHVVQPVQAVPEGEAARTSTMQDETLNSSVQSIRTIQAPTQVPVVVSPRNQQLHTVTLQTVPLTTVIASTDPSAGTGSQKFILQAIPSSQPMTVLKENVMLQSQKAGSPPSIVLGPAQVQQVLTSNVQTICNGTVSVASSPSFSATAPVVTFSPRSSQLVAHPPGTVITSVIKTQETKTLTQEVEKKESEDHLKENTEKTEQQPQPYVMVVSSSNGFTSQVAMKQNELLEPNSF
How it was run: as §1

EHF = biological target: T5, EHF (Homo sapiens, UniProt Q9NZC4 1-300); conditions: protein: recombinant; tags: N-terminal GST; dsDNA, one strand shown
T5 sequence: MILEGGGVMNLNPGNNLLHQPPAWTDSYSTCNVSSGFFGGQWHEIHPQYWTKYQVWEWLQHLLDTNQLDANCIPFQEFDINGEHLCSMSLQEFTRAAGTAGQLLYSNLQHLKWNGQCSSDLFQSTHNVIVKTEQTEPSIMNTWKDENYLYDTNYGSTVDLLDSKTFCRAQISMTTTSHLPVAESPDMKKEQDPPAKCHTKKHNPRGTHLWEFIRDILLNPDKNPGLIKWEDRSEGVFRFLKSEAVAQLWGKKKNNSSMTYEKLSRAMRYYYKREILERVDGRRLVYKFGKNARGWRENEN
How it was run: as §1

SPI1 = SPI1 (Homo sapiens, UniProt P17947 1-270); conditions: protein: recombinant; tags: N-terminal GST; dsDNA, one strand shown
How it was run: as §1

SPIB = SPIB (Homo sapiens, UniProt Q01892 1-262); conditions: protein: recombinant; tags: N-terminal GST; dsDNA, one strand shown
SPIB, sequence (Q01892 whole entry): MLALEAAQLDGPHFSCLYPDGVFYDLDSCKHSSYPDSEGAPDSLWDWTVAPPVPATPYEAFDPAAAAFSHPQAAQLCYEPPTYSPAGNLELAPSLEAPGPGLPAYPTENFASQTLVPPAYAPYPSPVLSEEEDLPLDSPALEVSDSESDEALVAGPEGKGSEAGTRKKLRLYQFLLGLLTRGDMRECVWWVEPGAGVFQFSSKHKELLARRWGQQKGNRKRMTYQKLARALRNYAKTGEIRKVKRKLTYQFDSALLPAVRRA
How it was run: as §1

ELK3 = biological target: T6, ELK3 (Homo sapiens, UniProt P41970 1-407); conditions: protein: recombinant; tags: N-terminal GST; dsDNA, one strand shown
T6 sequence: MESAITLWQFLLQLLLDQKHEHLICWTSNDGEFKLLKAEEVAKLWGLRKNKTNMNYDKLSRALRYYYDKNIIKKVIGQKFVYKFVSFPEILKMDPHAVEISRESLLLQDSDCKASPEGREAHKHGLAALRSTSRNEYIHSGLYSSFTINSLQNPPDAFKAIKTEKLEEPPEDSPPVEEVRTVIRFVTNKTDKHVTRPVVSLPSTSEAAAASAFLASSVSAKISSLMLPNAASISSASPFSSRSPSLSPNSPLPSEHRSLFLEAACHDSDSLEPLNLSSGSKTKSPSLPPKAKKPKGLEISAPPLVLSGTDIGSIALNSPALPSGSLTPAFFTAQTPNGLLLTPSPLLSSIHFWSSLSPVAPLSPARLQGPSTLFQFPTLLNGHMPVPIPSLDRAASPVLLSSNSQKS
How it was run: as §1

FEV = biological target: T7, FEV (Homo sapiens, UniProt Q99581 1-238); conditions: protein: recombinant; tags: N-terminal GST; dsDNA, one strand shown
T7 sequence: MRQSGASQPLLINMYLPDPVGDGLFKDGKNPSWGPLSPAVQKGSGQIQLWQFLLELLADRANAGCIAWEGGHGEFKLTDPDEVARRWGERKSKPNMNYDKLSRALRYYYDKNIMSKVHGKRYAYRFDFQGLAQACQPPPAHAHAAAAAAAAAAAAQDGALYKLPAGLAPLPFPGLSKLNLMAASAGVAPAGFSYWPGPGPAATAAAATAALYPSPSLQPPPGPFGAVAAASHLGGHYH
How it was run: as §1

ETV5 = ETV5 (Homo sapiens, UniProt P41161 1-510); conditions: protein: recombinant; tags: N-terminal GST; dsDNA, one strand shown
ETV5, sequence (P41161 whole entry): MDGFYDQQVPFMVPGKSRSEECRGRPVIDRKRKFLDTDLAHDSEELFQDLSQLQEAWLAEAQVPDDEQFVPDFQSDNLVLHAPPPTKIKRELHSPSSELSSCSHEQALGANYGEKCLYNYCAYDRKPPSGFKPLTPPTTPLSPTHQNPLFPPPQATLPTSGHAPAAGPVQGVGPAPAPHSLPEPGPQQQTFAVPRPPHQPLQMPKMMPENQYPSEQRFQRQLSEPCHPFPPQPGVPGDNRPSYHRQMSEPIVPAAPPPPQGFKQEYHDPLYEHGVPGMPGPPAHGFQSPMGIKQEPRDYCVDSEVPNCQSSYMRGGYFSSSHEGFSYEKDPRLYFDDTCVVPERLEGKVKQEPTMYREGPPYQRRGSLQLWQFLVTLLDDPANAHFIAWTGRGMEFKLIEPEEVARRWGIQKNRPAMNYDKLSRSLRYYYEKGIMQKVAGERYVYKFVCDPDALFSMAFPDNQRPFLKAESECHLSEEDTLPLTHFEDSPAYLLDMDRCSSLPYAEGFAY
How it was run: as §1

HSF1 = HSF1 (Homo sapiens, UniProt Q00613 1-529); conditions: protein: recombinant; tags: N-terminal GST; chain copies: 3; dsDNA, one strand shown
HSF1, sequence (Q00613 whole entry): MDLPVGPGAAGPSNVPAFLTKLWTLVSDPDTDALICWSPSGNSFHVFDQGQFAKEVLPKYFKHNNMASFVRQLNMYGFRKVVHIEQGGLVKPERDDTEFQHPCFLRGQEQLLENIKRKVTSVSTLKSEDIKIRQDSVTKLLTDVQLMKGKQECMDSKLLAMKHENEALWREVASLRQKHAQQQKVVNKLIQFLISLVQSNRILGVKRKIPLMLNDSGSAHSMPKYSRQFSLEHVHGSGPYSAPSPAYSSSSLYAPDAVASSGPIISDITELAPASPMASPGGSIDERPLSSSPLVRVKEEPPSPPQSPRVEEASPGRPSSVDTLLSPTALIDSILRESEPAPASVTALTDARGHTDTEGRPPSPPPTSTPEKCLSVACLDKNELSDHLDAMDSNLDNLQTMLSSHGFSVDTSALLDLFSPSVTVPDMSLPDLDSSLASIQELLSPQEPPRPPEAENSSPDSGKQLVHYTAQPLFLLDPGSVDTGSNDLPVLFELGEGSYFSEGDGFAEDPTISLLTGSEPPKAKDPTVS
How it was run: as §1

SPIC = biological target: T8, SPIC (Homo sapiens, UniProt Q8N5J4 1-248); conditions: protein: recombinant; tags: N-terminal GST; dsDNA, one strand shown
T8 sequence: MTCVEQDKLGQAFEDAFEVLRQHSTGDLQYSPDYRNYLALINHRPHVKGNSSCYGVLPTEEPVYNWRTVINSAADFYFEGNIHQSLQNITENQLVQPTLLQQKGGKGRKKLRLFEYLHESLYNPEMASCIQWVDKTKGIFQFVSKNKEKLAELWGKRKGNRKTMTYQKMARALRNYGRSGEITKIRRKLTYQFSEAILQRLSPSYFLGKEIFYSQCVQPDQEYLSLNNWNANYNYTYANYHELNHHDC
How it was run: as §1

ELF4 = ELF4 (Homo sapiens, UniProt Q99607 1-663); conditions: protein: recombinant; tags: N-terminal GST; dsDNA, one strand shown
ELF4, sequence (Q99607 whole entry): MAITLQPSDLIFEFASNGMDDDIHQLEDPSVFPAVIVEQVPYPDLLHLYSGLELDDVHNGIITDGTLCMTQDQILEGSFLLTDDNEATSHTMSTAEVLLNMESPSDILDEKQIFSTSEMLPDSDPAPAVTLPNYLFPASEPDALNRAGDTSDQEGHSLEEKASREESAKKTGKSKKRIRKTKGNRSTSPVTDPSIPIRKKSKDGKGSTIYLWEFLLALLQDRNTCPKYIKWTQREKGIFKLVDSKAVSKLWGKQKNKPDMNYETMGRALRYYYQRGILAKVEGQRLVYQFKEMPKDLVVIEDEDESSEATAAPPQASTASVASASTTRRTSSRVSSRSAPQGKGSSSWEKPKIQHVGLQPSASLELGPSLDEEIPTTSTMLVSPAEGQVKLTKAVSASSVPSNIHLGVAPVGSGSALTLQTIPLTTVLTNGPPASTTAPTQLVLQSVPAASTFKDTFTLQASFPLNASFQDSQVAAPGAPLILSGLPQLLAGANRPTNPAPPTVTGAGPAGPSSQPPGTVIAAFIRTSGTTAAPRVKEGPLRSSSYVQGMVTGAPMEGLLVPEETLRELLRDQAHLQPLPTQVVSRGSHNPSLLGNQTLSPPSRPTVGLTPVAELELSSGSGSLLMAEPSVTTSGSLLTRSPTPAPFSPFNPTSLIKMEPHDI
How it was run: as §1

ELK4 = biological target: T9, ELK4 (Homo sapiens, UniProt P28324-2 1-405); conditions: protein: recombinant; tags: N-terminal GST; dsDNA, one strand shown
T9 sequence: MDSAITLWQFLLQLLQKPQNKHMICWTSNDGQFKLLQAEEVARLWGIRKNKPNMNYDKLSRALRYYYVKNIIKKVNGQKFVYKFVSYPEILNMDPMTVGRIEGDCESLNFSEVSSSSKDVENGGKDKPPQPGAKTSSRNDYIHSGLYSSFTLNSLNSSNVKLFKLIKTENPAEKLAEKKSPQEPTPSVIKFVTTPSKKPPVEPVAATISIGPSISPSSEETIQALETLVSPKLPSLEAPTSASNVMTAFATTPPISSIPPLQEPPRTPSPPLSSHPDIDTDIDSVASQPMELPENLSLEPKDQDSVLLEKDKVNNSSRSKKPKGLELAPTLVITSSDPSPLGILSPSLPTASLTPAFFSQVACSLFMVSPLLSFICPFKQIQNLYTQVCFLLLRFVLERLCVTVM
How it was run: as §1

ETV2 = biological target: T10, ETV2 (Homo sapiens, UniProt O00321 1-342); conditions: protein: recombinant; tags: N-terminal GST; dsDNA, one strand shown
T10 sequence: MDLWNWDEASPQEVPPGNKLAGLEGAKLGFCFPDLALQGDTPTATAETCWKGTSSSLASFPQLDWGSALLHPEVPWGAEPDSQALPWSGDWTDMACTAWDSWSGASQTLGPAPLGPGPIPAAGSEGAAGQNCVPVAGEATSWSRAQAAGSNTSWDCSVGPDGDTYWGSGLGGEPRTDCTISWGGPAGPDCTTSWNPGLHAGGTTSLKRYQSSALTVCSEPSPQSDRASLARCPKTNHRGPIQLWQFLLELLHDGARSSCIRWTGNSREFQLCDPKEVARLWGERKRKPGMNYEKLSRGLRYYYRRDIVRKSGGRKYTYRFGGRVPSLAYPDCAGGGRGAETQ
How it was run: as §1

ELF3 = biological target: T11, ELF3 (Homo sapiens, UniProt P78545 1-371); conditions: protein: recombinant; tags: N-terminal GST; dsDNA, one strand shown
T11 sequence: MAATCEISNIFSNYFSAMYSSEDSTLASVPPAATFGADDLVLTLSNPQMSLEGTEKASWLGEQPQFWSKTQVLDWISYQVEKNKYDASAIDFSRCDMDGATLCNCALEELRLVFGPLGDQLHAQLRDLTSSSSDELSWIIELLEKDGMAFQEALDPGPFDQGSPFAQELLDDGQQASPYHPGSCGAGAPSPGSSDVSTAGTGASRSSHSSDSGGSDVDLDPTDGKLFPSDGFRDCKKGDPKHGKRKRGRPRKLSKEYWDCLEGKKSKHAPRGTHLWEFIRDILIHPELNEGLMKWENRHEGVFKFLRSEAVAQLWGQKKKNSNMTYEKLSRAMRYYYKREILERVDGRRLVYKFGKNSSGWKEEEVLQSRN
How it was run: as §1

CRX = CRX (Homo sapiens, UniProt O43186 1-299); conditions: protein: recombinant; tags: N-terminal GST; dsDNA, one strand shown
CRX, sequence (O43186 whole entry): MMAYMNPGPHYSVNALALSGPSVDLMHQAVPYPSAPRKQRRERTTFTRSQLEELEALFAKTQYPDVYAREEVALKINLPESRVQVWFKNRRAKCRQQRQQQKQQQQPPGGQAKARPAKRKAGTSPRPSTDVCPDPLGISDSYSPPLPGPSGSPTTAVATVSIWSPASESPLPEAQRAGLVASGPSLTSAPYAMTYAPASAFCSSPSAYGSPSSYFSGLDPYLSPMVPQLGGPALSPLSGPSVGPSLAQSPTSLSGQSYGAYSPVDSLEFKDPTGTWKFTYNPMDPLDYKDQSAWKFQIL
How it was run: as §1

ETV1 = ETV1 (Homo sapiens, UniProt P50549 1-477); conditions: protein: recombinant; tags: N-terminal GST; dsDNA, one strand shown
ETV1, sequence (P50549 whole entry): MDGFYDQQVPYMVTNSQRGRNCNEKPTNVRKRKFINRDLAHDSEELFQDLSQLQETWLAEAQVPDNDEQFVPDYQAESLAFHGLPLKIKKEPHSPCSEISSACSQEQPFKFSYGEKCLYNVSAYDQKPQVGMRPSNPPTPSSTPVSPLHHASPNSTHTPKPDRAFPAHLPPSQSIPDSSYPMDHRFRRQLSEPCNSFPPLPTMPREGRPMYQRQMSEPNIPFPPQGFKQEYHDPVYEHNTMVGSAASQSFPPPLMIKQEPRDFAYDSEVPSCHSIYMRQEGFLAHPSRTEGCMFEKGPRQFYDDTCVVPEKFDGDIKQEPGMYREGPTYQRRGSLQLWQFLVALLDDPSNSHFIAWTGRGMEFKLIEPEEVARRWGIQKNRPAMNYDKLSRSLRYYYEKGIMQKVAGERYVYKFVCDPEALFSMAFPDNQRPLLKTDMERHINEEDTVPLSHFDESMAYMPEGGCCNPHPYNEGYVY
How it was run: as §1

CTGGCA
binding signal (FLI1): 1.33 fold enrichment (6-mer frequency, TF over GST control)
binding signal (ELK1): 1.28 fold enrichment (6-mer frequency, TF over GST control)
binding signal (GABPA): 1.39 fold enrichment (6-mer frequency, TF over GST control)
binding signal (ERG): 1.2 fold enrichment (6-mer frequency, TF over GST control)
binding signal (ELF1): 1.26 fold enrichment (6-mer frequency, TF over GST control)
binding signal (EHF): 1.23 fold enrichment (6-mer frequency, TF over GST control)
binding signal (SPI1): 1.22 fold enrichment (6-mer frequency, TF over GST control)
binding signal (SPIB): 1.29 fold enrichment (6-mer frequency, TF over GST control)
binding signal (ELK3): 1.43 fold enrichment (6-mer frequency, TF over GST control)
binding signal (FEV): 1.27 fold enrichment (6-mer frequency, TF over GST control)
binding signal (ETV5): 1.21 fold enrichment (6-mer frequency, TF over GST control)
binding signal (HSF1): 1.62 fold enrichment (6-mer frequency, TF over GST control)
binding signal (SPIC): 1.28 fold enrichment (6-mer frequency, TF over GST control)
binding signal (ELF4): 1.35 fold enrichment (6-mer frequency, TF over GST control)
binding signal (ELK4): 1.27 fold enrichment (6-mer frequency, TF over GST control)
binding signal (ETV2): 1.49 fold enrichment (6-mer frequency, TF over GST control)
binding signal (ELF3): 1.3 fold enrichment (6-mer frequency, TF over GST control)
binding signal (CRX): 1.19 fold enrichment (6-mer frequency, TF over GST control)
binding signal (ETV1): 1.27 fold enrichment (6-mer frequency, TF over GST control)
